Read-out in assay [1]: Vascular endothelial growth factor receptor 2 (Homo sapiens) (UniProt P35968)
Kind of assay: BSK_4H_VEGFRII: BioMAP Diversity Plus: 4H Assay for Vascular endothelial growth factor receptor 2 (VEGFR2) Biomarker Activity (AID 2283031).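 As to AC50: cell-surface VEGFR2 protein level quantified by ELISA.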 The note with it: primary human endothelial cells (HUVEC); actives raise or lower the signal. The method in brief: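 Primary human umbilical vein endothelial cells (4H system), 24 h exposure; cell-surface VEGFR2 measured by ELISA. Bidirectional fitting versus DMSO; cytotoxicity checked in parallel by SRB total-protein staining.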

Read-out in assay [2]: Human Leukocyte Antigen - DR isotype (HLADR), HLA-DRA (gene 3122)
Kind of assay: BSK_BE3C_HLADR: BioMAP Diversity Plus: BE3C Assay for Human Leukocyte Antigen - DR isotype (HLADR) Biomarker Activity (AID 2283032). As to conditions: primary human bronchial epithelial cells; actives raise or lower the signal. Summed up: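 Human primary bronchial epithelial cells in the BE3C system were exposed to chemicals for 24 h, after which HLA-DR levels were quantified by ELISA. Activity was fitted bidirectionally, gain or loss of signal, against DMSO as negative control and baseline.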

Read-out in assay [3]: Vascular cell adhesion molecule 1 (VCAM1), VCAM1 (gene 7412)
Kind of assay: BSK_4H_VCAM1: BioMAP Diversity Plus: 4H Assay for Vascular cell adhesion molecule 1 (VCAM1) Biomarker Activity (AID 2283033).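 As to outcome: cell-surface VCAM-1 protein measured by ELISA.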 As to conditions: primary human endothelial cells (HUVEC); actives raise or lower the signal. Summed up: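 Primary human umbilical vein endothelial cells were exposed to chemicals for 24 h, after which VCAM-1 was quantified by ELISA. Responses were fitted bidirectionally against DMSO as negative control and activity baseline.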

Read-out in assay [4]: Interferon-gamma inducible Protein 10 (IP10), CXCL10 (gene 3627)
Nature of the assay: BSK_BE3C_IP10: BioMAP Diversity Plus: BE3C Assay for Interferon-gamma inducible Protein 10 (IP10) Biomarker Activity (AID 2283034). The note with it: primary human bronchial epithelial cells; actives raise or lower the signal. Summed up: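 Human primary bronchial epithelial cells were exposed to chemicals for 24 hours, after which IP-10 levels were measured by ELISA. Data were fitted bidirectionally against DMSO, which served as the negative control and activity baseline.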

Read-out in assay [5]: Monokine induced gamma interferon (MIG), CXCL9 (gene 4283)
Nature of the assay: BSK_BE3C_MIG: BioMAP Diversity Plus: BE3C Assay for Monokine induced gamma interferon (MIG) Biomarker Activity (AID 2283035). The note with it: primary human bronchial epithelial cells; actives raise or lower the signal. Summed up: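 Primary human bronchial epithelial cells treated for 24 h; MIG levels measured by ELISA, fitted bidirectionally versus DMSO. Parallel SRB total-protein staining assessed cytotoxicity.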

Read-out in assay [6]: Transforming growth factor beta 1 (TGFb1), TGFB1 (gene 7040)
Kind of assay: BSK_BE3C_TGFb1: BioMAP Diversity Plus: BE3C Assay for Transforming growth factor beta 1 (TGFb1) Biomarker Activity (AID 2283036). The note with it: primary human bronchial epithelial cells; actives raise or lower the signal. Summed up:
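Human primary bronchial epithelial cells (BE3C system) were dosed with chemical and TGF-b1 levels measured by ELISA at 24 h. Activity was fitted bidirectionally relative to DMSO negative control as baseline.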

Read-out in assay [7]: Plasminogen activator inhibitor-1 (PAI1), SERPINE1 (gene 5054)
Kind of assay: BSK_BE3C_PAI1: BioMAP Diversity Plus: BE3C Assay for Plasminogen activator inhibitor-1 (PAI1) Biomarker Activity (AID 2283037). The note with it: primary human bronchial epithelial cells; actives raise or lower the signal. Summed up:
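Human primary bronchial epithelial cells were exposed to chemical for 24 h, then PAI-1 was quantified by ELISA. Activity was fitted bidirectionally relative to the DMSO negative control baseline.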

Read-out in assay [8]: urokinase plasminogen activator (uPA), PLAU (gene 5328)
Nature of the assay: BSK_BE3C_uPA: BioMAP Diversity Plus: BE3C Assay for urokinase plasminogen activator (uPA) Biomarker Activity (AID 2283038).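 As to outcome: uPA protein level quantified by ELISA in cell cultures; uPA read one day after compound addition.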 The note with it: primary human bronchial epithelial cells; actives raise or lower the signal. The method in brief: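 Primary human bronchial epithelial cells, uPA measured by ELISA 24 h after dosing. Bidirectional change relative to DMSO; cytotoxicity checked in parallel cultures by sulforhodamine B total-protein staining.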

Read-out in assay [9]: Urokinase-type plasminogen activator receptor (uPAR), PLAUR (gene 5329)
Nature of the assay: BSK_BE3C_uPAR: BioMAP Diversity Plus: BE3C Assay for Urokinase-type plasminogen activator receptor (uPAR) Biomarker Activity (AID 2283039).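 As to outcome: cells exposed to compound for one day before measurement.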 The note with it: primary human bronchial epithelial cells; actives raise or lower the signal. The method in brief: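 Primary human bronchial epithelial cells were dosed with chemical and harvested 24 h later; uPAR was quantified by ELISA. Activity was fitted bidirectionally against DMSO as negative control and baseline.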

Read-out in assay [10]: Interleukin-6 (IL6), IL6 (gene 3569)
Kind of assay: BSK_CASM3C_IL6: BioMAP Diversity Plus: CASM3C Assay for Interleukin-6 (IL6) Biomarker Activity for (AID 2283040). As to conditions: primary human coronary artery smooth muscle cells; actives raise or lower the signal.

Read-out in assay [11]: Interleukin-8 (IL8), CXCL8 (gene 3576)
Kind of assay: BSK_CASM3C_IL8: BioMAP Diversity Plus: CASM3C Assay for Interleukin-8 (IL8) Biomarker Activity (AID 2283042).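 Also: IL-8 protein level quantified by ELISA.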 As to conditions: primary human coronary artery smooth muscle cells; actives raise or lower the signal.

Read-out in assay [12]: Human Leukocyte Antigen - DR isotype (HLADR), HLA-DRA (gene 3122)
Kind of assay: BSK_CASM3C_HLADR: BioMAP Diversity Plus: CASM3C Assay for Human Leukocyte Antigen - DR isotype (HLADR) Biomarker Activity (AID 2283043).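 Also: cell-surface HLA-DR protein level quantified by ELISA.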 As to conditions: primary human coronary artery smooth muscle cells; actives raise or lower the signal.

Read-out in assay [13]: Macrophage colony-stimulating factor (MCSF), CSF1 (gene 1435)
Nature of the assay: BSK_CASM3C_MCSF: BioMAP Diversity Plus: CASM3C Assay for Macrophage colony-stimulating factor (MCSF) Biomarker Activity (AID 2283044).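 Also: M-CSF protein amount quantified by ELISA after 24 h exposure.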 The note with it: primary human coronary artery smooth muscle cells; actives raise or lower the signal.

Read-out in assay [14]: Low-density lipoprotein receptor (LDLR), LDLR (gene 3949)
Kind of assay: BSK_CASM3C_LDLR: BioMAP Diversity Plus: CASM3C Assay for Low-density lipoprotein receptor (LDLR) Biomarker Activity (AID 2283045).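 Also: LDLR protein level on the cell surface quantified by ELISA.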 As to conditions: primary human coronary artery smooth muscle cells; actives raise or lower the signal.

Read-out in assay [15]: Monocyte Chemoattractant Protein-1 (MCP1), CCL2 (gene 6347)
Nature of the assay: BSK_CASM3C_MCP1: BioMAP Diversity Plus: CASM3C Assay for Monocyte Chemoattractant Protein-1 (MCP1) Biomarker Activity (AID 2283046).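 Also: MCP-1 level quantified by ELISA 24 h after dosing.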 The note with it: primary human coronary artery smooth muscle cells; actives raise or lower the signal.

Assay [16] is described as follows: BSK_CASM3C_Proliferation: Cell Proliferation Assessment in the BioMAP Diversity Plus: CASM3C Assay (AID 2283047).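 Also: sulforhodamine B total protein stain as relative cell number at 560 nm; sub-confluent cells exposed 48 h before staining; fitted both ways against DMSO so gain or loss of cell number.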 As to conditions: primary human coronary artery smooth muscle cells.
Read-out in assay [17]: Monokine induced gamma interferon (MIG), CXCL9 (gene 4283)
Kind of assay: BSK_CASM3C_MIG: BioMAP Diversity Plus: CASM3C Assay for Monokine induced gamma interferon (MIG) Biomarker Activity (AID 2283048). As to conditions: primary human coronary artery smooth muscle cells; actives raise or lower the signal.

Read-out in assay [18]: serum amyloid A (SAA), SAA1 (gene 6288)
Nature of the assay: BSK_CASM3C_SAA: BioMAP Diversity Plus: CASM3C Assay for serum amyloid A (SAA) Biomarker Activity (AID 2283049).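 Also: SAA protein level quantified by ELISA.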 The note with it: primary human coronary artery smooth muscle cells; actives raise or lower the signal.

Read-out in assay [19]: Urokinase-type plasminogen activator receptor (uPAR), PLAUR (gene 5329)
Kind of assay: BSK_4H_uPAR: BioMAP Diversity Plus: 4H Assay for Urokinase-type plasminogen activator receptor (uPAR) Biomarker Activity (AID 2283030). As to conditions: primary human endothelial cells (HUVEC); actives raise or lower the signal. The method in brief:
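Human umbilical vein endothelial cells in the 4H system, 24 h after chemical dosing. Cell-surface uPAR measured by ELISA, fitted in both directions versus DMSO; cytotoxicity checked by SRB total protein in parallel cultures.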

Read-out in assay [20]: Tissue plasminogen activator (tPA), PLAT (gene 5327)
Nature of the assay: BSK_BE3C_tPA: BioMAP Diversity Plus: BE3C Assay for Tissue plasminogen activator (tPA) Biomarker Activity (AID 2283041).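 Also: tPA level quantified by ELISA one day after compound addition.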 As to conditions: primary human bronchial epithelial cells; actives raise or lower the signal. Summed up: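 Human primary bronchial epithelial cells were dosed with chemical and tPA biomarker levels measured by ELISA 24 hours later. Activity was fitted bidirectionally against DMSO as negative control and baseline.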

Several values for one entry are separate records, joined by “and”; a condition that tells them apart may be missing. Equal values may be shown once. Where a structure was tested more than once in an assay, its records may differ in their call. Activity calls are given as the source filed them. The calls were made as follows: active = hit-call score of the fitted dose curve at least 0.9, where 1 is the maximum; inactive = score below 0.9.

Our source for the AC50 and outcome values is PubChem BioAssay (EPA / NIEHS).

The term AC50 denotes the midpoint of the concentration-response curve, whichever way the signal moves.

In the case of `COc1ccc(C(=O)/C(Br)=C\C(=O)O)cc1`, the AC50 in assay [1] is 29.8 µM (active); in assay [2], 26.8 µM (active) and 20 µM (active); in [3], 22.1 µM (active) and 20 µM (active); in [4] it was 20 µM (active); in [5], 28.8 µM (active); in [6] it was 8.23 µM (active). The AC50 is 8.24 µM (active) in [7]; 20 µM (active) in assay [8]; 20 µM (active) and 23.2 µM (active) in [10]; 35.4 µM (active) and 29.1 µM (active) in assay [11]; 6.86 µM (active) and 20.6 µM (active) in assay [12]; 20 µM (active) and 29.7 µM (active) in assay [13]. Also, the AC50 in [14] is 13.2 µM (active) and 26.7 µM (active); in assay [15], 30 µM (active) and 31.1 µM (active); in assay [16], 4.88 µM (active) and 24.3 µM (active); in [17], 29.2 µM (active) and 31 µM (active); in [18], 11.4 µM (active). Besides, the outcome in [1], in assay [5], in assay [6], in [7], in assay [8] and in assay [9] was inactive. In assay [18], the outcome was inactive.
Turning to `CCCCC1C(=O)N(c2ccccc2)N(c2ccccc2)C1=O`, the result in assay [19], in [1], in assay [2], in assay [3], in assay [4] and in [5] was inactive. For the same compound, the result in [6], in assay [7], in assay [8], in [9], in assay [10] and in [20] was inactive. In addition, the outcome in [11], in assay [12], in assay [13], in assay [14], in assay [15] and in assay [16] was inactive. Besides, the outcome in assay [17] and in assay [18] was inactive.
For the compound `C=C(C)C(=O)OCCCCCCCCCCCC`, the outcome in [1], in assay [2], in [3], in assay [4], in [5] and in [6] was inactive. Further, the outcome in assay [7], in [8], in [9], in assay [10], in [11] and in assay [12] was inactive. Moreover, the result in assay [13], in assay [14], in assay [15], in assay [16], in assay [17] and in assay [18] was inactive.
On to `C=CC(=O)NCOCCCC`, for which the outcome in [1], in [2], in assay [3], in [4], in [5] and in [6] was inactive. Further, the outcome in assay [7], in [8], in [9], in assay [10], in assay [11] and in [12] was inactive. Besides, the outcome in assay [13], in [14], in assay [15], in assay [16], in assay [17] and in assay [18] was inactive.
With `CC/C=C\C/C=C\C/C=C\CCCCCCCC(=O)OC`, in [1], the outcome was inactive. In addition, the AC50 is 13.4 µM (active) in [2]; 29 µM (active) in assay [3]; 11.8 µM (active) in assay [4]; 29.6 µM (active) in [5]; 9.17 µM (active) in assay [6]; 25.5 µM (active) in [7]. Further, the AC50 was 29.8 µM (active) in [8]; 28.8 µM (active) in [9]; 31.5 µM (active) in assay [10]; 32.2 µM (active) in [11]; 12.1 µM (active) in [12]; 22.6 µM (active) in assay [13]. The AC50 in assay [14] is 28.7 µM (active); in assay [15], 29.7 µM (active); in [16], 8.6 µM (active); in assay [17], 29.3 µM (active); in assay [18] it was 26 µM (active).
Take `CC1=CC=C(C(C)C)CC1`: the result in [1], in [2], in [3], in [4], in [5] and in assay [6] was inactive. Besides, the outcome in assay [7], in assay [8], in [9], in assay [10], in [11] and in assay [12] was inactive. Further, the result in [13], in [14], in [15], in assay [16], in assay [17] and in assay [18] was inactive.
On to `O=C(Cl)c1c(Cl)c(Cl)c(C(=O)Cl)c(Cl)c1Cl`, for which the result in assay [1], in [2], in assay [3], in assay [4], in assay [5] and in assay [6] was inactive. For the same compound, the result in [7], in [8], in assay [9], in [10], in assay [11] and in assay [12] was inactive. Further, the outcome in [13], in assay [14], in [15], in assay [16], in [17] and in assay [18] was inactive.
